Experiment in all cases: DAPPL (digital affinity profiling via proximity ligation, sequencing); 10 mM Tris-HCl pH 7.5, 50 mM NaCl, 1 mM DTT, 4% glycerol, room temperature, 30 min; GST-TFs on glutathione beads, 16-mer random dsDNA library, 0.1% formaldehyde crosslink after washing; high values mean tight binding
One experiment concerns the target T1, FEV (Homo sapiens, UniProt Q99581 1-238).
T1 sequence: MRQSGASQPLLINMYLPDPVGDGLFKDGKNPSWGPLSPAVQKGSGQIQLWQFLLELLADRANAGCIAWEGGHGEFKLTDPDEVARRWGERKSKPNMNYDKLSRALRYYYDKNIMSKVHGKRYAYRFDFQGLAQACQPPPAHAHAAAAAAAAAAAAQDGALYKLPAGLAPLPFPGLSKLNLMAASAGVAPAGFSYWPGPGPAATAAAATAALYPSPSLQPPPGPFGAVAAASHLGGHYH
The note with it: protein: recombinant; tags: N-terminal GST; dsDNA, one strand shown. The essentials: (§1)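 Binding signal is defined as a hexamer's read frequency for one factor over its frequency for the tag-only sample. To obtain reads, GST-fused human transcription factors were expressed in yeast, captured on glutathione beads, barcoded with DNA and pooled with that sample. Pools met 200 nmole of a 16-mer random double-stranded DNA library in Tris/NaCl/DTT/glycerol buffer for 30 min at room temperature before washing, 0.1% formaldehyde crosslinking, proximity ligation (BsaI/T4 ligase, 1 h, 37 °C), PCR and Illumina NextSeq500 sequencing.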

For the next experiment, the target named is ETV5 (Homo sapiens, UniProt P41161 1-510). The following applies: protein: recombinant; tags: N-terminal GST; dsDNA, one strand shown. The gist of the method: as §1
Chain of ETV5 (P41161 whole entry): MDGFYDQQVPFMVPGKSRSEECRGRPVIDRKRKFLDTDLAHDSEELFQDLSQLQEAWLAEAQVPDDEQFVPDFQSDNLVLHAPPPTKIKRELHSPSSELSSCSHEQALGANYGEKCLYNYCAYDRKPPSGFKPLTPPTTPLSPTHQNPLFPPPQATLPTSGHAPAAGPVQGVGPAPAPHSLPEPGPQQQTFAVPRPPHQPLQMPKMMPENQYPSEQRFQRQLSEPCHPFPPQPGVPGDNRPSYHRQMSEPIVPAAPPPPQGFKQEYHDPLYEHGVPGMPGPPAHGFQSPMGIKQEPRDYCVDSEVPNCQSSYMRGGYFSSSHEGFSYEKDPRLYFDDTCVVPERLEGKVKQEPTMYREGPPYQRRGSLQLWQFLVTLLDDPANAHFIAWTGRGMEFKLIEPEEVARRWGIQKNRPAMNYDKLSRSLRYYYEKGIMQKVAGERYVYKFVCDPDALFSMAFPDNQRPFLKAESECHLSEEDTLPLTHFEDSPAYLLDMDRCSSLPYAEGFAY
In another experiment the target is HSF1 (Homo sapiens, UniProt Q00613 1-529). The note with it: protein: recombinant; tags: N-terminal GST; chain copies: 3; dsDNA, one strand shown. The gist of the method: as §1
Chain of HSF1 (Q00613 whole entry): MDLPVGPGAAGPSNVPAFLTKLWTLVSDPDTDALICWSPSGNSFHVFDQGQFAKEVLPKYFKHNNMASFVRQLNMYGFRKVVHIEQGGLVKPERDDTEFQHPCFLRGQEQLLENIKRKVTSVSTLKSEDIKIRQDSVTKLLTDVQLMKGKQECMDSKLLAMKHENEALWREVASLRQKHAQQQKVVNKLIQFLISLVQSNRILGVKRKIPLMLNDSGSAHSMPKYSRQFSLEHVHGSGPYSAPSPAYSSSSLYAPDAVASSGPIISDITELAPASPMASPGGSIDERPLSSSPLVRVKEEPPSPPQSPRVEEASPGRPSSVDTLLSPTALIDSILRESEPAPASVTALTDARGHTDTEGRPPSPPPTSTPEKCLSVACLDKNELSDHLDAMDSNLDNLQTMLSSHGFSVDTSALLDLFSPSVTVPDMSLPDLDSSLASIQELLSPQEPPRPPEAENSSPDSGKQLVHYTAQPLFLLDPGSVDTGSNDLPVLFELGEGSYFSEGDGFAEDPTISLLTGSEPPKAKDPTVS
A further experiment has as its target T2, SPIC (Homo sapiens, UniProt Q8N5J4 1-248).
T2 sequence: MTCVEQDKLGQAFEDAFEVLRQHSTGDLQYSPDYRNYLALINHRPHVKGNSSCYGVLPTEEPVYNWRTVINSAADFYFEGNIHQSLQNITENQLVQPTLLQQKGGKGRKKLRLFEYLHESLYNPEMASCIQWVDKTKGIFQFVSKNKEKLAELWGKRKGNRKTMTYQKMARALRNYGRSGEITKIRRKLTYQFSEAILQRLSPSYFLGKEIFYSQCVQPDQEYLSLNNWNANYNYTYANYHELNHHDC
The note with it: protein: recombinant; tags: N-terminal GST; dsDNA, one strand shown. The essentials: as §1

The target of the next experiment is ELF4 (Homo sapiens, UniProt Q99607 1-663). The following applies: protein: recombinant; tags: N-terminal GST; dsDNA, one strand shown. The essentials: as §1
Chain of ELF4 (Q99607 whole entry): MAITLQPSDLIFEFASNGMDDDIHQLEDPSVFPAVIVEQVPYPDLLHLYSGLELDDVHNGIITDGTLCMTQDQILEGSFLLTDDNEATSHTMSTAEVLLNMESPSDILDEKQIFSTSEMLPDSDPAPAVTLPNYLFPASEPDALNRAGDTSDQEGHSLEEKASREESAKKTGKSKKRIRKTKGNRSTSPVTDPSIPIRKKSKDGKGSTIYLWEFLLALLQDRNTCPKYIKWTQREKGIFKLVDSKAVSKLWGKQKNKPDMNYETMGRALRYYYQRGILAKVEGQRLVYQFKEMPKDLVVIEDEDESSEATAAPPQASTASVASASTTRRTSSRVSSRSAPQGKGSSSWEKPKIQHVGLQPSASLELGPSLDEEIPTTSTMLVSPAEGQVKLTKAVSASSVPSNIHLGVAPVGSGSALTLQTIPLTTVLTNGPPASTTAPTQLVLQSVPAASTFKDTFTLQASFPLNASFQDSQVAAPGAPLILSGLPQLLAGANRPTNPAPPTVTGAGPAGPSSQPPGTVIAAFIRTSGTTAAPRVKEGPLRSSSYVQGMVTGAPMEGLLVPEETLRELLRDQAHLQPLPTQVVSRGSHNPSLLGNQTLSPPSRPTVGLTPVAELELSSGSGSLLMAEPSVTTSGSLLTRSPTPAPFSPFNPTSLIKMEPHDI
A further experiment has as its target T3, ELK4 (Homo sapiens, UniProt P28324-2 1-405).
T3 sequence: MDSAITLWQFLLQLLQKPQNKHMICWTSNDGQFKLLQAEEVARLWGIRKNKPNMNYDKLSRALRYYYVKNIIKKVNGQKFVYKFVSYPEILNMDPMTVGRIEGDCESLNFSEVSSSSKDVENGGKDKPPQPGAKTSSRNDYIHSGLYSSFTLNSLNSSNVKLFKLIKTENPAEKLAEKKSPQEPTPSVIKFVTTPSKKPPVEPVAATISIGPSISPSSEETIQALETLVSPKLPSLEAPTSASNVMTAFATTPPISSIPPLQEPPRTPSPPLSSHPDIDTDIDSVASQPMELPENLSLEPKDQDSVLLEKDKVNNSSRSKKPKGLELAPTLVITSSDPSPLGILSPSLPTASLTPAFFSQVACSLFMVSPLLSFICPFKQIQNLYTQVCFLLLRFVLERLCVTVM
The following applies: protein: recombinant; tags: N-terminal GST; dsDNA, one strand shown. The gist of the method:
as §1

For the next experiment, the target named is T4, ETV2 (Homo sapiens, UniProt O00321 1-342).
T4 sequence: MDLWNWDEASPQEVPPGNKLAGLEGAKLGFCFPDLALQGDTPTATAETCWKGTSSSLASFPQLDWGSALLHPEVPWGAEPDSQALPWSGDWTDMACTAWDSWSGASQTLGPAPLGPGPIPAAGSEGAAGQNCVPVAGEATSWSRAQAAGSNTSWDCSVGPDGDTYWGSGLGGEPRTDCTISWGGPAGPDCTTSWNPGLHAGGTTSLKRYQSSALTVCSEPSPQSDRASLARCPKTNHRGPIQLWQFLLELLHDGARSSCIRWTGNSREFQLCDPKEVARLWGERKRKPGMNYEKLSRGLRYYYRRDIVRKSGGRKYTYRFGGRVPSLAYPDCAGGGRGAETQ
The following applies: protein: recombinant; tags: N-terminal GST; dsDNA, one strand shown. The essentials:
as §1

The next experiment concerns the target T5, ELF3 (Homo sapiens, UniProt P78545 1-371).
T5 sequence: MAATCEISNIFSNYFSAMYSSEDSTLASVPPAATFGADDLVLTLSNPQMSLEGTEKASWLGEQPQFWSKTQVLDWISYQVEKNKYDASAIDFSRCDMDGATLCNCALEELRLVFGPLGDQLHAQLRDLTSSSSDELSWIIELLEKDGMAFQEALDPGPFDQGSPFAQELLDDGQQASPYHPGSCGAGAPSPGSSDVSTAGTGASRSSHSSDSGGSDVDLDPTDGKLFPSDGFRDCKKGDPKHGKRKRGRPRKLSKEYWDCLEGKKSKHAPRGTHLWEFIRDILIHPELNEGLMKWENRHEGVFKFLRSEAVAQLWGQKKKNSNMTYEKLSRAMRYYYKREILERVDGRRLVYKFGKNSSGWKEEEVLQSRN
The note with it: protein: recombinant; tags: N-terminal GST; dsDNA, one strand shown. The essentials:
as §1

The next experiment concerns the target CRX (Homo sapiens, UniProt O43186 1-299). The note with it: protein: recombinant; tags: N-terminal GST; dsDNA, one strand shown. The essentials:
as §1

The target in the next experiment is ETV1 (Homo sapiens, UniProt P50549 1-477). The following applies: protein: recombinant; tags: N-terminal GST; dsDNA, one strand shown. The essentials: as §1
Chain of ETV1 (P50549 whole entry): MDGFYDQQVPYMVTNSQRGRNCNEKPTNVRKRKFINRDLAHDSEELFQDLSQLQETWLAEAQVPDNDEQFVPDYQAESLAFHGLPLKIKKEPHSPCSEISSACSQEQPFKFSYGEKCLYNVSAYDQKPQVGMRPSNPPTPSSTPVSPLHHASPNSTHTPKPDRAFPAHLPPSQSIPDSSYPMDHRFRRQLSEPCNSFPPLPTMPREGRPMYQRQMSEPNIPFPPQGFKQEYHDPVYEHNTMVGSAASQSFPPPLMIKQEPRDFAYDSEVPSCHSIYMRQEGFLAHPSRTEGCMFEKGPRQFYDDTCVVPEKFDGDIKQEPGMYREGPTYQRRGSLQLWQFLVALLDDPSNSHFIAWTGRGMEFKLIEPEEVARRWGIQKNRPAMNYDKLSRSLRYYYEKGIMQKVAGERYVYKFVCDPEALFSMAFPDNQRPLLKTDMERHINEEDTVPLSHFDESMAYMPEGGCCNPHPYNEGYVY
For the next experiment, the target named is T6, ERF (Homo sapiens, UniProt P50548 1-548).
T6 sequence: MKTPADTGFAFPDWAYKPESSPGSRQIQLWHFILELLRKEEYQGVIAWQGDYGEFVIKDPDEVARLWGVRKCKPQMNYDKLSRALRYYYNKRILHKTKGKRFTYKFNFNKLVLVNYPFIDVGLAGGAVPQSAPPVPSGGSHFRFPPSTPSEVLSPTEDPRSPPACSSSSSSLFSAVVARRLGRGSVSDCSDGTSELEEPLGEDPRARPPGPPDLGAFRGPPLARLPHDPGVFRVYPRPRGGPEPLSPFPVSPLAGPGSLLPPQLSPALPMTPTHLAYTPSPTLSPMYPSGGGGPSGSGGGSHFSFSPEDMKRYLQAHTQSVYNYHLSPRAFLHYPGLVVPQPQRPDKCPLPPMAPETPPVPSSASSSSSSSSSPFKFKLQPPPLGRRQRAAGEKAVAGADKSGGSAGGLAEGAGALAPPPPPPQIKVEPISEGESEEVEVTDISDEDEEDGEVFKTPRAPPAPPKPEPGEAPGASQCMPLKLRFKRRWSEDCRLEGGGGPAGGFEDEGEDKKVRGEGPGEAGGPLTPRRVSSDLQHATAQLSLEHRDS
The following applies: protein: recombinant; tags: N-terminal GST; dsDNA, one strand shown. The gist of the method: as §1

A further experiment addresses T7, ETV3L (Homo sapiens, UniProt Q6ZN32 1-361).
T7 sequence: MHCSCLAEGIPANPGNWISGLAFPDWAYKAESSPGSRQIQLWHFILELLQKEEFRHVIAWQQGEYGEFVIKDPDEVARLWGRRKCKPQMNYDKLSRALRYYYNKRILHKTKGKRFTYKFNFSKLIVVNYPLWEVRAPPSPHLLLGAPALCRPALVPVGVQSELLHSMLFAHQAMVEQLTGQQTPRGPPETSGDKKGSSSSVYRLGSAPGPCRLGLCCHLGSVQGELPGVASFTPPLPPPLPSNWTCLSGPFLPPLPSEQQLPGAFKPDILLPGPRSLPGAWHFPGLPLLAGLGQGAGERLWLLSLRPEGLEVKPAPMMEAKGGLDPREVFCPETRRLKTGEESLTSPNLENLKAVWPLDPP
The note with it: protein: recombinant; tags: N-terminal GST; dsDNA, one strand shown. The gist of the method: as §1

The target of a further experiment is T8, ETS2 (Homo sapiens, UniProt P15036 1-469).
T8 sequence: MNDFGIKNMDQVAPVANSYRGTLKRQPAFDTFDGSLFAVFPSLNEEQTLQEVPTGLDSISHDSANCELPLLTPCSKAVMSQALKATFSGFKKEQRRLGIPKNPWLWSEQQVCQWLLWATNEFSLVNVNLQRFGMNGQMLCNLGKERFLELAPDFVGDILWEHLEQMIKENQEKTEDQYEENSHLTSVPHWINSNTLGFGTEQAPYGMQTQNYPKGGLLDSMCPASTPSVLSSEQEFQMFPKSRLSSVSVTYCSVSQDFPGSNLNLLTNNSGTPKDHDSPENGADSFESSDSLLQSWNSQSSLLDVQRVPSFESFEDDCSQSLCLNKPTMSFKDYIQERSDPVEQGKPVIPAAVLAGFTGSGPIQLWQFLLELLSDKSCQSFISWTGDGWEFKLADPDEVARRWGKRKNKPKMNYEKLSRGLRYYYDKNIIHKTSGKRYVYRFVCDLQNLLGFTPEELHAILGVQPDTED
The note with it: protein: recombinant; tags: N-terminal GST; dsDNA, one strand shown. The essentials: as §1

A further experiment has as its target T9, SPDEF (Homo sapiens, UniProt O95238 1-335).
T9 sequence: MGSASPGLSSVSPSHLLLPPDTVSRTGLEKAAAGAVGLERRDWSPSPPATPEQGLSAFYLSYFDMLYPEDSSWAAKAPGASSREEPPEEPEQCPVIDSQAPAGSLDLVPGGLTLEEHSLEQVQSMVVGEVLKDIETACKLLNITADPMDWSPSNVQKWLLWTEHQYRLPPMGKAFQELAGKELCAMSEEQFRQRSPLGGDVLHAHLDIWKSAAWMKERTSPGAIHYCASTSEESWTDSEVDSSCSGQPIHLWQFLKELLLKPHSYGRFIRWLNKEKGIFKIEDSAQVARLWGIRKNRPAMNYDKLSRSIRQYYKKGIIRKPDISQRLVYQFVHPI
The note with it: protein: recombinant; tags: N-terminal GST; dsDNA, one strand shown. The essentials:
as §1

The target in another experiment is T10, ETV7 (Homo sapiens, UniProt Q9Y603 1-341).
T10 sequence: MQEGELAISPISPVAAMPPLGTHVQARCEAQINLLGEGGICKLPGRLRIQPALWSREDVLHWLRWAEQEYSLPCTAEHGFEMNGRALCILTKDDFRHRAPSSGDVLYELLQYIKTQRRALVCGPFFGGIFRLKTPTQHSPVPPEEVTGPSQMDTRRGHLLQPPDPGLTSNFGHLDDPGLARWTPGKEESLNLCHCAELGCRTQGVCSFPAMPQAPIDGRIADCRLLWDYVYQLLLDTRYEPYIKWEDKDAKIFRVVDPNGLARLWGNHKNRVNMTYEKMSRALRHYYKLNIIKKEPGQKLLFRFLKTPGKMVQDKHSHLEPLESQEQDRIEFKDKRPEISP
The following applies: protein: recombinant; tags: N-terminal GST; dsDNA, one strand shown. The gist of the method: as §1

A further experiment addresses T11, ELF5 (Homo sapiens, UniProt Q9UKW6-2 1-255).
T11 sequence: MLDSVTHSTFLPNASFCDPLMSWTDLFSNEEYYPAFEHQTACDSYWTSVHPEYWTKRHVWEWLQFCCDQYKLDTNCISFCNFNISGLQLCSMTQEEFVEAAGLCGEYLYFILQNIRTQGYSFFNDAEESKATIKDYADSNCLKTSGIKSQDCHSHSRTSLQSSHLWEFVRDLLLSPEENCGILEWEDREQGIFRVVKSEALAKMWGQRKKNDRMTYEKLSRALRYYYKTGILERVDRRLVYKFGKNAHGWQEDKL
The following applies: protein: recombinant; tags: N-terminal GST; dsDNA, one strand shown. The essentials: as §1

The target in another experiment is T12, ETV3 (Homo sapiens, UniProt P41162-2 1-143).
T12 sequence: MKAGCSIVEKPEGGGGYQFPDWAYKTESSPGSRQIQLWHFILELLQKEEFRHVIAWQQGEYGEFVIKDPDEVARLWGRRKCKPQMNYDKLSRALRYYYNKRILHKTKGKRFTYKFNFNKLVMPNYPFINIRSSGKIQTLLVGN
The note with it: protein: recombinant; tags: N-terminal GST; dsDNA, one strand shown. The essentials:
as §1

The target in a further experiment is ETV6 (Homo sapiens, UniProt P41212 1-452). The following applies: protein: recombinant; tags: N-terminal GST; dsDNA, one strand shown. The gist of the method:
as §1

Chain of ETV6 (P41212 whole entry): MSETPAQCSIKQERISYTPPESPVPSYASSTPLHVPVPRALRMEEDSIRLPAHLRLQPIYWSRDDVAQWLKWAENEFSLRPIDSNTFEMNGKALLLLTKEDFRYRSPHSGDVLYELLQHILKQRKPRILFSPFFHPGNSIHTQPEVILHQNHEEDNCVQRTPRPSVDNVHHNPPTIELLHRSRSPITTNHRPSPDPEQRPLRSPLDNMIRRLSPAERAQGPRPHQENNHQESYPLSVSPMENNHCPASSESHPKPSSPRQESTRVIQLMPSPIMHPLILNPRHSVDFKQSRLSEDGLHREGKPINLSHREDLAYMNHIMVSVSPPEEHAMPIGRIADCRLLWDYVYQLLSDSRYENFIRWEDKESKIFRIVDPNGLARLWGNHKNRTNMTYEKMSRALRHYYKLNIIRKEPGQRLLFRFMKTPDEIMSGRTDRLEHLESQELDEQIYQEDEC
Chain of CRX (O43186 whole entry): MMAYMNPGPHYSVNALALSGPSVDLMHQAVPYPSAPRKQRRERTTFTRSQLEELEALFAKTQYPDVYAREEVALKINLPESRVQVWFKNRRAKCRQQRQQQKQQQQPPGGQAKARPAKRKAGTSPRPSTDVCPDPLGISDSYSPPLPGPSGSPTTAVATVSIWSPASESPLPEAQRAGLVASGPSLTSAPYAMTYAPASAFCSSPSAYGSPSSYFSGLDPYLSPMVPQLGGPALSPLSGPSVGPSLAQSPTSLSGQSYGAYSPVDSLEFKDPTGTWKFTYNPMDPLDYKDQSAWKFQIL

With CTCCTC, the binding signal with FEV is 1.37 fold enrichment (6-mer frequency, TF over GST control); in the experiment with ETV5, 1.23 fold enrichment (6-mer frequency, TF over GST control); with HSF1 it was 1.16 fold enrichment (6-mer frequency, TF over GST control); in the experiment with SPIC it was 1.3 fold enrichment (6-mer frequency, TF over GST control); in the experiment with ELF4, 1.47 fold enrichment (6-mer frequency, TF over GST control); in the experiment with ELK4, 1.41 fold enrichment (6-mer frequency, TF over GST control). Further, the binding signal in the experiment with ETV2 is 1.39 fold enrichment (6-mer frequency, TF over GST control); with ELF3, 1.3 fold enrichment (6-mer frequency, TF over GST control); with CRX, 1.08 fold enrichment (6-mer frequency, TF over GST control); with ETV1, 1.39 fold enrichment (6-mer frequency, TF over GST control); in the experiment with ERF it was 1.32 fold enrichment (6-mer frequency, TF over GST control); with ETV3L, 1.61 fold enrichment (6-mer frequency, TF over GST control). The binding signal with ETS2 is 1.33 fold enrichment (6-mer frequency, TF over GST control); in the experiment with SPDEF it was 1.29 fold enrichment (6-mer frequency, TF over GST control); in the experiment with ETV7, 1.29 fold enrichment (6-mer frequency, TF over GST control); with ELF5, 1.32 fold enrichment (6-mer frequency, TF over GST control); with ETV3, 1.22 fold enrichment (6-mer frequency, TF over GST control); in the experiment with ETV6, 1.38 fold enrichment (6-mer frequency, TF over GST control).

Source of the values: paper PMC7862700, “An all-to-all approach to the identification of sequence-specific readers for epigenetic DNA modifications on cytosine”.
